Hit rate of the full screen: of about 77,000 compounds, about 4,600 (6%) were called active. Another 1% or so got no clear call; they are omitted.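 Rule for the calls: active = mean inhibition above about 93%, with at least 55% of replicates each passing it (limit read from the data, passing the limit was not always enough); inconclusive = only one of those two conditions holds; inactive = neither condition holds.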 Many of the other results were omitted from the sample, so actives are more common in it than they were.
Test: T. cruzi intracellular proliferation inhibitors, primary screen, cell-based, beta-gal Tulahuen parasites, NIH3T3 host, luminescence (AID 624255)
Settings: T. cruzi beta-gal in NIH3T3, GalScreen luminescence, 90 h; at 8.34 µM; stronger effect = higher value

SMILES	inhibition
CCC(=O)N1[C@@H]2c3ccc(-c4cccnc4)c(=O)n3C[C@H]1[C@H](CO)[C@H]2C(=O)N1CCc2ccccc2C1	29.4% (inactive)
C[C@@H]1CN([C@H](C)CO)S(=O)(=O)c2ccc(-c3cccc(F)c3)cc2O[C@H]1CN(C)S(=O)(=O)c1ccc(F)cc1	118% (active)
O=C(C1CCC1)N1C[C@H]2[C@@H](c3ccccc31)[C@@H](CO)N2C(=O)c1ccccc1F	5.17% (inactive)
CCC(=O)N1CC[C@H]2[C@@H]1c1cc(-c3ccc(C#N)cc3)ccc1N(C)[C@H]2CO	58.1% (inactive)
C[C@@H]1CN([C@H](C)CO)C(=O)Cc2cc(N(C)C)ccc2O[C@H]1CN(C)S(C)(=O)=O	-46% (inactive)
CCS(=O)(=O)Nc1ccc2c(c1)C(=O)N(C)[C@@H]1CC[C@H](CC(=O)N[C@H]3CCN(Cc4ccccc4)C3)O[C@@H]1CO2	46.2% (inactive)
O=C(C[C@H]1CC[C@@H]2[C@H](COC[C@@H](O)CN2Cc2cccc(-c3ccncc3)c2)O1)N1CCOCC1	65.1% (inactive)
C[C@H](CO)N1C[C@H](C)[C@H](CN(C)S(=O)(=O)c2cccc(F)c2)Oc2ncc(/C=C/c3ccccc3)cc2C1=O	107% (active)
O=C(CN1CCOCC1)N1CCCCN2[C@@H](CO)[C@H](c3ccc(/C=C/c4ccccc4)cc3)[C@@H]2C1	102% (active)
Cn1cnc(S(=O)(=O)N2CCCCN3[C@H](CO)[C@@H](c4ccc(-c5ccc(F)cc5)cc4)[C@@H]3C2)c1	11.8% (inactive)
O=S(=O)(c1ccc(F)cc1)N1CCCCN2[C@H](CO)[C@@H](c3ccc(C#CC4CCCC4)cc3)[C@H]2C1	88.5% (inactive)
C[C@@H]1CN([C@@H](C)CO)S(=O)(=O)c2ccc(C#CCC3CCCC3)cc2O[C@H]1CN(C)C(=O)CC1CC1	116% (active)
C[C@H](CO)N1C[C@H](C)[C@H](CN(C)C(=O)NC2CCCCC2)Oc2ccc(NC(=O)CCCN(C)C)cc2CC1=O	25.8% (inactive)
COc1cccc(C#Cc2cnc3c(c2)C(=O)N([C@@H](C)CO)C[C@H](C)[C@@H](CN(C)C(=O)C2CCC2)O3)c1	84.3% (inactive)
COc1cccc(S(=O)(=O)N2C[C@@H](O)COC[C@H]3O[C@@H](CC(=O)N4CCOCC4)CC[C@@H]32)c1	22.5% (inactive)
O=C(c1ccncc1)N1CCCCN2[C@H](CO)[C@@H](c3ccc(C#Cc4ccccn4)cc3)[C@H]2C1	91.2% (inactive)
COc1ccc(NC(=O)N(C)C[C@H]2OCCCC[C@H](C)Oc3ccc(NS(C)(=O)=O)cc3C(=O)N([C@H](C)CO)C[C@@H]2C)cc1	42.5% (inactive)
C[C@H]1CN([C@@H](C)CO)C(=O)c2cccc(NS(=O)(=O)c3cn(C)cn3)c2O[C@H]1CN(C)C(=O)Nc1ccc2c(c1)OCO2	-234% (inactive)
COc1ccc(NC(=O)N(C)C[C@@H]2OCCCC[C@H](C)Oc3ccc(NS(=O)(=O)c4c(C)noc4C)cc3C(=O)N([C@@H](C)CO)C[C@@H]2C)cc1	52.5% (inactive)
COc1ccc(S(=O)(=O)N(C)C[C@H]2Oc3ccc(NC(=O)Nc4ccccc4)cc3CC(=O)N([C@H](C)CO)C[C@@H]2C)cc1	-16.8% (inactive)
C[C@@H]1CN([C@H](C)CO)C(=O)Cc2cc(NC(=O)CCN3CCOCC3)ccc2O[C@H]1CN(C)CC1CC1	37.8% (inactive)
CCCNC(=O)C[C@@H]1CC[C@@H]2[C@H](COc3ccc(NC(=O)c4cc(F)cc(F)c4)cc3C(=O)N2C)O1	-19.9% (inactive)

SMILES	inhibition
CNC[C@H]1OCCCC[C@H](C)Oc2ccc(NC(=O)Nc3c(C)noc3C)cc2C(=O)N([C@H](C)CO)C[C@H]1C	104% (active)
CN1C(=O)c2cc(NC(=O)C3CC3)ccc2OC[C@@H]2O[C@@H](CC(=O)NCC3CCCCC3)CC[C@@H]21	-7.09% (inactive)
CN1C(=O)c2cc(NC(=O)c3cnccn3)ccc2OC[C@@H]2O[C@H](CC(=O)NC3CCC3)CC[C@@H]21	7.25% (inactive)
OC[C@@H]1[C@H](c2ccc(C#CC3(O)CCCC3)cc2)[C@H]2CN(Cc3cncnc3)CCCCN12	101% (active)
C[C@H]1CN([C@@H](C)CO)S(=O)(=O)c2ccc(-c3cncnc3)cc2O[C@H]1CN(C)Cc1ccncc1	25.1% (inactive)
C[C@H](CO)N1C[C@H](C)[C@H](CN(C)Cc2ccc(C(F)(F)F)cc2)Oc2ccc(NS(=O)(=O)c3ccc(Cl)cc3)cc2C1=O	127% (active)
CN1C[C@H](O)COC[C@H]2O[C@H](CC(=O)NC3CCC3)CC[C@@H]21	-61.9% (inactive)
CCCNC(=O)C[C@H]1CC[C@@H]2[C@H](COC[C@H](O)CN2S(=O)(=O)c2ccccc2F)O1	11.7% (inactive)
O=C(CN1CCOCC1)N[C@@H]1CC[C@H](CCNS(=O)(=O)c2ccccc2F)O[C@H]1CO	2.08% (inactive)
C[C@H](O)C#Cc1ccc2c(c1)O[C@H](CN(C)Cc1cncnc1)[C@H](C)CN([C@@H](C)CO)S2(=O)=O	36.8% (inactive)
C[C@@H]1CN([C@@H](C)CO)S(=O)(=O)c2ccc(C#Cc3ccc(F)cc3)cc2O[C@H]1CN(C)S(C)(=O)=O	113% (active)
Cc1ccccc1S(=O)(=O)N1CC[C@H]2[C@H](CO)Nc3ccc(-c4cccc(F)c4)cc3[C@H]21	100% (active)
CCC(=O)Nc1ccc2c(c1)C(=O)N(C)[C@@H]1CC[C@@H](CC(=O)NCCc3ccccc3)O[C@H]1CO2	49.1% (inactive)
CS(=O)(=O)N1CCCCN2[C@H](CO)[C@H](c3ccc(-c4cccc(C#N)c4)cc3)[C@H]2C1	74.2% (inactive)
CNC(=O)C[C@H]1CC[C@@H]2[C@@H](COc3ccc(NC(=O)c4ccc(F)c(F)c4)cc3C(=O)N2C)O1	-6.57% (inactive)
C[C@@H]1CCCCO[C@@H](CN(C)CC2CC2)[C@H](C)CN([C@H](C)CO)C(=O)c2cc(NC(=O)C3CCCCC3)ccc2O1	102% (active)
COc1ccc(S(=O)(=O)N[C@@H]2CC[C@H](CC(=O)N3CCc4ccccc4C3)O[C@H]2CO)cc1	16.5% (inactive)
Cc1cccc(S(=O)(=O)N2C[C@@H](O)COC[C@H]3O[C@H](CC(=O)Nc4ccc(-c5ccccc5)cc4)CC[C@@H]32)c1	94.5% (inactive)
N#C[C@@H]1[C@@H](c2ccc(C#Cc3cccc(F)c3)cc2)[C@@H](CO)N1C(=O)C1CCC1	101% (active)
CCCN(C)C[C@@H]1Oc2cc(C#CC3CCCCC3)ccc2S(=O)(=O)N([C@@H](C)CO)C[C@@H]1C	42.1% (inactive)
C[C@@H]1CN([C@@H](C)CO)C(=O)c2cc(NC(=O)Nc3ccc4c(c3)OCO4)ccc2O[C@@H](C)CCCCO[C@@H]1CN(C)Cc1ccccc1	41.8% (inactive)
COCC(=O)Nc1ccc2c(c1)C(=O)N(C)[C@H]1CC[C@H](CC(=O)Nc3ccccc3)O[C@H]1CO2	43.2% (inactive)

SMILES	inhibition
N#C[C@H]1[C@@H](c2ccc(C#CC3CCCC3)cc2)[C@H](CO)N1C(=O)Nc1ccc(F)cc1	92.8% (inactive)
COc1ccc(S(=O)(=O)Nc2ccc3c(c2)C(=O)N([C@H](C)CO)C[C@H](C)[C@@H](CN(C)S(C)(=O)=O)OCCCC[C@@H](C)O3)cc1	50.1% (inactive)
C/C=C/c1ccc([C@@H]2[C@H](CO)N(C(C)=O)[C@H]2CN(CC)C(=O)CN(C)C)cc1	81.2% (inactive)
COC(=O)C[C@@H]1CC[C@@H]2[C@H](COc3ccc(NS(=O)(=O)c4ccccc4F)cc3C(=O)N2C)O1	27.2% (inactive)
CC(C)C#Cc1ccc2c(c1)O[C@H](CN(C)CC1CCOCC1)[C@@H](C)CN([C@H](C)CO)S2(=O)=O	93.8% (inactive)
C[C@H]1CN([C@@H](C)CO)C(=O)c2cccc(NS(=O)(=O)c3cn(C)cn3)c2O[C@@H]1CN(C)CC1CCCCC1	96.2% (active)
CC(C)C#Cc1ccc2c(c1)O[C@@H](CN(C)C(=O)NC(C)C)[C@H](C)CN([C@H](C)CO)S2(=O)=O	55.8% (inactive)
C[C@@H]1CCCCO[C@H](CN(C)C(=O)Nc2cccc3ccccc23)[C@@H](C)CN([C@H](C)CO)C(=O)c2cc(NS(=O)(=O)c3cccs3)ccc2O1	87.5% (inactive)
CO[C@@H]1CC[C@H]2CCOc3c(C#N)cccc3C(=O)N(C)C[C@@H](OC)[C@H](C)C(=O)N(C)C[C@@H]1O2	20.8% (inactive)
CCC(=O)N1CCCCN2[C@H](C1)[C@@H](c1ccc(C#CCOC)cc1)[C@@H]2CO	14% (inactive)
C[C@H]1CCCCO[C@@H](CN(C)C(=O)Cc2ccccc2)[C@@H](C)CN([C@@H](C)CO)C(=O)c2cc(NC(=O)c3ccccc3)ccc2O1	33.7% (inactive)
CC(=O)N(C)C[C@H]1Oc2cc(C#CC3CC3)ccc2S(=O)(=O)N([C@H](C)CO)C[C@@H]1C	21.1% (inactive)
CCC(=O)N(C)C[C@H]1Oc2cc(C#CCC(C)C)ccc2S(=O)(=O)N([C@H](C)CO)C[C@H]1C	41.2% (inactive)
CN1C(=O)c2cc(NC(=O)c3ccccc3)ccc2OC[C@@H]2O[C@H](CC(=O)NCC3CC3)CC[C@@H]21	-30.4% (inactive)
COCc1cn(CC[C@H]2CC[C@H](NC(=O)Nc3ccc4c(c3)OCO4)[C@@H](CO)O2)nn1	-12.8% (inactive)
CC(C)CC#Cc1ccc2c(c1)O[C@@H](CN(C)C(=O)c1ccccn1)[C@@H](C)CN([C@H](C)CO)S2(=O)=O	74.4% (inactive)
C[C@@H]1CCCCO[C@H](CN(C)C(=O)Cc2ccccc2)[C@@H](C)CN([C@@H](C)CO)C(=O)c2cc(NC(=O)c3ccccc3)ccc2O1	46.7% (inactive)
CCC(=O)N1CCCCN2[C@H](C1)[C@@H](c1ccc(-c3ccc(F)cc3)cc1)[C@@H]2CO	101% (active)
Cc1ccc(S(=O)(=O)N(C)C[C@H]2OCCCC[C@H](C)Oc3ccc(NS(=O)(=O)c4c(C)noc4C)cc3C(=O)N([C@H](C)CO)C[C@@H]2C)cc1	-43.8% (inactive)
C[C@@H]1CCCCO[C@@H](CN(C)S(C)(=O)=O)[C@H](C)CN([C@@H](C)CO)C(=O)c2cc(NS(=O)(=O)c3ccc(F)cc3)ccc2O1	-87.8% (inactive)
